Screens (PubChem)
RORgamma inh – blocks mouse ROR gamma transcriptional activity; 310,000 compounds, 5.4% hits; AID 2551; P51450; Drosophila S2 Gal4-RORgamma UAS-luciferase reporter, 20 h; Potency, µM (series often up to 53.6 µM), for inactives: top-dose activity change, negative = inhibition, most hits filed as inhibitors; note: potency is the fitted concentration of half-maximal effect; % is set by controls: 0 for no effect and ±100 for the full control effect; nearly all actives have a fitted effect of over 60% in size
Target sequence (P51450 whole entry, looked up, the tested form may be a part): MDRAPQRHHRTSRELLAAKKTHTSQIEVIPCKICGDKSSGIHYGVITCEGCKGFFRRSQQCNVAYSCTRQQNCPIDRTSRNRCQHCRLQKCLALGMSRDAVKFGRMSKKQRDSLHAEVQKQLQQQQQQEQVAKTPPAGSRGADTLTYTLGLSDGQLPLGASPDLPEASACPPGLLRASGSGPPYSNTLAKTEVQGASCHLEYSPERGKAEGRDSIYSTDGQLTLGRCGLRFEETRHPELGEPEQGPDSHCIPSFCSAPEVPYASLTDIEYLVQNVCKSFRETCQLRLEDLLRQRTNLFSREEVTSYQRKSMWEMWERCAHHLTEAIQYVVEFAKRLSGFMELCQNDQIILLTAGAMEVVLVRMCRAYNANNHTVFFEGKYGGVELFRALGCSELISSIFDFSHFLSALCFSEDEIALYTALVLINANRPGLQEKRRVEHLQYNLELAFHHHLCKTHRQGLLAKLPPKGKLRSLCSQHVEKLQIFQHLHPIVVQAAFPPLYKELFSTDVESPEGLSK
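Compounds are pin-transferred onto Drosophila Schneider cells expressing a copper-inducible Gal4–ROR gamma transactivation domain fusion. After 1 hr, copper sulfate is added to 700 uM final; luciferase is read 20 hr later.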
p53 reactivator – mutant p53 re-activation in reporter cells. H1299 p53-A138V BP100-luciferase reporter, luminescence, 24 h. Potency, µM (doses to about 92.2 µM), for inactives: top-dose activity change, positive = activation, actives largely listed as activators. 320,000 compounds, 0.063% hits. AID 504706; note: potency is the fitted concentration of half-maximal effect; % of control where 0% means no effect; nearly all actives have a fitted effect of over 45% in size
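H1299 (p53-null), stable ts p53-A138V + BP100-Luc; 1000 cells/well, Opti-MEM/10% FBS; cpd 4 pt, 1:5; 24 h, 37 deg C, 5% CO2; detection reagent 10 min RT; luminescence.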
Giardia killer – Giardia lamblia killing. AID 540267. 340,000 compounds, 0.15% hits. activity change, % at 7.66 µM, hits read low. Giardia lamblia trophozoite viability; in the data active = activity change below about -80%; inconclusive = between about -30% and that limit;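 note: parasites exposed to compound for two days anaerobically before the ATP read; % is set by controls: 0 for no effect and ±100 for the full control effect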
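Trophozoites 100 cells/well + cpd; 48 hrs, 37 deg C, anaerobic. ATPLite 1-Step added, 15-30 min RT, luminescence read (ATP-based viability).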
BRCA1 expr up – increases BRCA1 expression. MCF7-BRCA1-FFLuc reporter, luminescence, 48 h; response scale: scaled: vehicle 0%, 10 µM genistein 100%. Potency, µM (highest dose often 46.1 µM), without a hit: at the highest dose activation, most hits filed as activators. 380,000 compounds, 1.1% hits; note: potency is the fitted concentration of half-maximal effect; nearly all actives have a fitted effect of over 80% in size
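Reporter cells (MCF7, BRCA1 promoter-firefly luciferase) received library compounds across a concentration series for 48 h. End-point luminescence was measured and concentration-effect curves derived after normalization.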
ELG1 repair inh – blocks ELG1-dependent DNA repair in HEK293T cells; HEK293T ELG1-luciferase reporter, luminescence, 16 h; DNA damage induced by 5-fluorouridine; 330,000 compounds, 2.3% hits; AID 504467; Potency, µM (series often up to 46.1 µM), inactives show at the highest dose activity change, negative = inhibition, hits mostly inhibitors; note: potency is the fitted concentration of half-maximal effect; % is set by controls: 0 for no effect and ±100 for the full control effect; nearly all actives have a fitted effect of over 55% in size
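In this reporter screen, reduction of luminescence relative to DMSO vehicle indicated activity. Compounds and 5-fluorouridine were added together to 2,000 cells per well, incubated for 16 hr at 37 °C, then developed with ONE-Glo.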
Gal4-VP16 FLuc – inhibits Gal4-VP16 luciferase reporter, ROR gamma counter-screen. Drosophila S2 Gal4-VP16 UAS-luciferase, luminescence, 20 h. Potency, µM (highest dose often 53.6 µM), without a hit: at the highest dose activity, negative = inhibition, usual class: inhibitors. 310,000 compounds, 3.5% hits. AID 2546;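 note: Gal4-VP16 expression switched on by copper sulfate through the metallothionein promoter; potency is the fitted concentration of half-maximal effect; % is set by controls: 0 for no effect and ±100 for the full control effect; nearly all actives have a fitted effect of over 50% in size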
An asterisk follows results filed as active; ? = inconclusive; nt = no result given; [ ] = another dose, or the depositor's remark. An excerpt weighted towards active compounds, which were near 7.6% of everything screened. Unless noted, calls come from the whole dose curve; as a rule, active = well fitted curve in the direction sought with a large enough effect; inconclusive = small, poorly fitted or top-dose-only effect, or another doubt; inactive = no such curve, though single readings can be large; an effect the other way counts as inactive or inconclusive.

SMILES | RORgamma inh | p53 reactivator | Giardia killer | BRCA1 expr up | ELG1 repair inh | Gal4-VP16 FLuc
CC(C)C[C@H](NC(=O)c1nc[nH]c1C(=O)NCc1ccccc1)C(=O)OC(C)(C)C | 4.5µM* | 0% | -12 | -34% | -4% | 10µM*
CCOC(=O)c1c(C)oc2c1c(CN1CCN(C(=O)OCC)CC1)c(O)c1ccccc12 | -40% | ? | -12 | 26% | ? | -21%
Cc1n[nH]c(=S)n1/N=C/c1ccccc1OCc1ccc(Cl)cc1Cl | 2.8µM* | 13% | 11 | -51% | 0% | 7.1µM*
CC(C(=O)Nc1nc2ccccc2[nH]1)N1C(=O)C2CC=CCC2C1=O (configuration not stated) | 10µM* | -4% | -5 | 0% | 4% | -6%
Cc1cc(C(=O)Cn2nc(C(=O)O)c3ccccc3c2=O)c(C)n1-c1ccccc1 | ? | ? | ? | 57% | ? | ?
Cc1cc(C)n(-c2nc(C)nc(NCc3ccccc3)n2)n1 | 1.6µM* | -8% | 18 | -9% | ? | 5.6µM*
COc1ccc(NC(=O)C2CCN(c3nc(C)cc(C)n3)CC2)cc1 | -1% | -4% | 3 | ? | -14% | -9%
Cc1cc(SCC(=O)NCc2ccc(F)cc2)nc(=O)[nH]1 | nt | nt | nt | 9% | nt | nt
CC(C)Cn1c(SCC(=O)N2CCc3ccccc3C2)nc2cc(Cl)ccc2c1=O | ? | 4% | 5 | -19% | 18µM* | ?
CCCCN(CC)C(=O)/C=C/c1cccc([N+](=O)[O-])c1 | 27% | -13% | -8 | 7% | -8% | -7%
CCN(CC)S(=O)(=O)c1ccc2nc(NC(=O)c3ccco3)sc2c1 | 0% | 6% | 5 | 11µM* | ? | -11%
Cc1ccc(C)c(SCC(=O)Nc2nnc(-c3ccccc3)o2)c1 | 2µM* | -3% | 7 | 0% | -1% | 5µM*
Cc1nnc(N(Cc2ccco2)C(=O)c2ccc(C#N)cc2)s1 | 45% | 7% | 2 | -2% | 6% | -3%
Cc1nn(-c2ccc(Cl)cc2)c2sc(C(=O)c3c(N)n(C)c(=O)n(C)c3=O)cc12 | 14% | 6% | 1 | -52% | 11% | -9%
O=C(Nc1ccc(Oc2ncccn2)cc1)c1ccco1 | 22% | 17% | ? | 54% | ? | 3%
CCOC(=O)N1CCN(C(=O)C(C)N(c2ccc(Oc3ccccc3)cc2)S(C)(=O)=O)CC1 (configuration not stated) | -9%[0.365 µM] | -1% | 4 | -11% | 6.5µM* | nt
Cc1ccc(Cn2nnc3c(=O)[nH]c(C4CCCN(C(=O)c5ccco5)C4)nc32)cc1 (configuration not stated) | ? | -8% | -1 | -16% | -16% | -2%
COc1ccc(/C=N/NC(=O)c2nc(Cl)c(Cl)c(N)c2Cl)cc1COc1ccc(F)cc1F | ? | -13% | 13 | -65% | -8% | -26%
COc1ccc2nc(NC(=O)c3ccco3)sc2c1 | 10µM* | 8% | ? | ? | ? | 10µM*
Cc1cc(NC(=O)CSc2nc(-c3cccs3)cc(C(F)(F)F)n2)no1 | -38% | -19% | -8 | -74% | 0% | -6%
O=C(C1CCCCC1)N1CCC(c2nc3c(nnn3Cc3ccccc3Cl)c(=O)[nH]2)CC1 | nt | nt | -21 | 0% | nt | nt
Cn1cccc1C(=O)OCC(=O)N1CCc2ccccc21 | nt | ? | -3 | 10µM* | ? | nt
CC(=O)c1ccc(NC(=S)N2CCC(Cc3ccccc3)CC2)cc1 | 20% | 14% | -17 | 38% | 0% | -4%
Cc1cccc(-c2cc3nc(C)cc(NCCCN(C)C)n3n2)c1 | 17%[0.365 µM] | -23% | -3 | -15% | ? | nt
CCOC(=O)c1c(Nc2ccc(OCC)cc2)nnc(-c2ccccc2)c1-c1ccccc1 | nt | nt | nt | -2% | nt | nt
